# Records with an inconclusive call do not appear. Active and inactive are the calls of the source. How the source made its calls: active means hit-call score of the fitted dose curve at least 0.9, where 1 is the maximum; inconclusive means response in the unintended direction; inactive means score below 0.9.
# Experiments:
# [1] = target: Luciferin 4-monooxygenase (Photinus pyralis) (UniProt P08659); assay: CCTE_Simmons_QuantiLum_inhib_2: CCTE's Firefly Luciferase Inhibition Assay, Simmons Lab (AID 2283767);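 on AC50: potency for inhibitors that lower luciferase luminescence relative to DMSO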
# Sequence of Luciferin 4-monooxygenase (Photinus pyralis) (P08659 whole entry, looked up): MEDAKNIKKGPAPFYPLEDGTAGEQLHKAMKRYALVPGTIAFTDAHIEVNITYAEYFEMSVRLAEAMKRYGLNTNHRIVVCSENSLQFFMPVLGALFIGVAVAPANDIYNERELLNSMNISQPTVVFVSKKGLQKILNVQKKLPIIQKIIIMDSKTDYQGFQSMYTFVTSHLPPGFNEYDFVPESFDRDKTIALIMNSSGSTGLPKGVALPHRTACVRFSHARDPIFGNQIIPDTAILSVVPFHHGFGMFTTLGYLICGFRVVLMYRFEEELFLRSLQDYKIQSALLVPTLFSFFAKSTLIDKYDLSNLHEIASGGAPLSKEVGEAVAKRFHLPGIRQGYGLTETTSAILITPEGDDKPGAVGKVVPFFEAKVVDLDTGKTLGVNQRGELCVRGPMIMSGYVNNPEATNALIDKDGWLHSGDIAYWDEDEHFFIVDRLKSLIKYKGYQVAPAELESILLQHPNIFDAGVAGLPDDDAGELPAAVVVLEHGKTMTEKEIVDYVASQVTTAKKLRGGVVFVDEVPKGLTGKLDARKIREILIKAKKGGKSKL
# Procedure, shortened: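 First, 5 ng purified luciferase in phosphate buffer with BSA is dispensed per well. Next, test chemicals (5 nM to 87.5 uM final, 0.5% DMSO) are added and incubated 30 min at 37C in darkness. Finally, luciferin reagent is injected and luminescence read kinetically.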
# [2] = ACEA_AR_agonist_AUC_viability: ACEA Biosciences xCELLigence Real-Time Cell Analysis on Androgen Receptor Agonism for Viability (AID 2283775);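 on AC50: viability read 80 hours after compound addition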
# Procedure, shortened: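 22Rv1 cells; impedance growth kinetics; 8-pt 1:4 dilutions from 100 uM top final, ≤0.5% DMSO; n = 2; 80 h read; AUC viability, loss-of-signal vs DMSO.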
# [3] = ACEA_AR_antagonist_AUC_viability: ACEA Biosciences xCELLigence Real-Time Cell Analysis on Androgen Receptor Antagonism for Viability (AID 2283776);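 further: 22Rv1 human prostate cancer cells growing on impedance electrode plates; area under impedance growth curve at 80 h after dosing as viability; hits lower the growth signal relative to DMSO meaning cytotoxicity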
# Procedure, shortened: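 Impedance read-out (RT-CES): area under growth curve at 80 h post-dose, loss of signal scored vs DMSO baseline. 22Rv1 cells; 8-pt 1:4 series, top 100 uM final, ≤0.5% DMSO; biological duplicate.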
# [4] = ACEA_ER_AUC_viability: ACEA Biosciences xCELLigence Real-Time Cell Analysis on Estrogen Receptor Agonism for Viability (AID 2283782);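 further: hit means loss of impedance signal meaning reduced cell growth or viability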
# Procedure, shortened: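 Read-out: real-time electrical impedance (RT-CES) area under curve, loss of signal taken as reduced viability, normalized to DMSO baseline. T-47D cells, charcoal-stripped serum medium, compounds up to 100 uM final, continuous exposure, 80 h.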
compound,measurement,setting,value
O=C(O)c1cccc(N(Cc2cccnc2)c2ccc(OC(F)F)c(OC(F)F)c2)c1,outcome,[1],inactive
same,AC50,[2],88.2 µM (active)
same,AC50,[3],76.9 µM (active)
CC(C)(O)c1coc(S(=O)(=O)NC(=O)Nc2c3c(cc4c2CCC4)CCC3)c1,outcome,[1],inactive
same,outcome,[2],inactive
same,outcome,[3],inactive
same,outcome,[4],inactive
Nc1ccc(Nc2ccccc2)cc1,outcome,[1],inactive
same,AC50,[2],93 µM (active)
same,AC50,[3],87.5 µM (active)
CCCCCCc1ccc(O)cc1O,outcome,[1],inactive
same,AC50,[2],16.1 µM (active)
same,AC50,[3],13.7 µM (active)
same,AC50,[4],80.1 µM (active)
O=C(OC[C@H]1O[C@@H](OC(=O)c2cc(O)c(O)c(OC(=O)c3cc(O)c(O)c(O)c3)c2)[C@H](OC(=O)c2cc(O)c(O)c(OC(=O)c3cc(O)c(O)c(O)c3)c2)[C@@H](OC(=O)c2cc(O)c(O)c(OC(=O)c3cc(O)c(O)c(O)c3)c2)[C@@H]1OC(=O)c1cc(O)c(O)c(OC(=O)c2cc(O)c(O)c(O)c2)c1)c1cc(O)c(O)c(OC(=O)c2cc(O)c(O)c(O)c2)c1,AC50,[1],21.6 µM (active)
same,AC50,[2],26.3 µM (active)
same,outcome,[4],inactive
CN(C)c1ccc(Cc2ccc(N(C)C)cc2)cc1,outcome,[1],inactive
same,AC50,[2],56.8 µM (active)
same,AC50,[3],50 µM (active)

# From PubChem BioAssay (EPA / NIEHS)
